Bioassay records deposited in PubChem by several laboratories.
Rows were chosen to be rich in hits. Some 3.3% of all compounds tested hit in one or more screens of this group.
PRMT1 FP inh: inhibitors of human PRMT1; recombinant PRMT1, activity-based probe fluorescence polarization; inhibition, % at 2.79 µM; actives 1.3% (n = 370,000); Q99873;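 active = inhibition above about 21% made by adding two undisclosed values, limit read from the data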
MBD2 DNA inh: MBD2-methylated oligo binding inhibition. Q9UBB5. TR-FRET, MBD2 binding to methylated oligonucleotide. inhibition, % at 4.4 µM. actives 0.31% (n = 370,000); in the data active = inhibition above about 13%
Target sequence (Q9UBB5 whole entry, looked up): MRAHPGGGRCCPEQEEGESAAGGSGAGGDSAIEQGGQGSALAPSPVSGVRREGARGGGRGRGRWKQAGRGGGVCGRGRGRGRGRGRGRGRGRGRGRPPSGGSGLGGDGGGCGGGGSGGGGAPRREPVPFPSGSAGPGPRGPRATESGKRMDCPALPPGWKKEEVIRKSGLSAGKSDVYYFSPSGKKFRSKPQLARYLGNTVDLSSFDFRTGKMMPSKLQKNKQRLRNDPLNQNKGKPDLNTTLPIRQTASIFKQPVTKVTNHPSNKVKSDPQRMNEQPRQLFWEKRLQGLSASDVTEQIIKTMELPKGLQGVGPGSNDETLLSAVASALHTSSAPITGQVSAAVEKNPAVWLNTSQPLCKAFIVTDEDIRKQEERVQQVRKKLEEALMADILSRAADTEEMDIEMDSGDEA
UHRF1 MBD2 ctr: human UHRF1 methylated DNA binding inhibitors. Q96T88. UHRF1 binding to methylated oligo, TR-FRET. inhibition, % at 4.4 µM. actives 0.75% (n = 370,000). AID 687016; in the data active = inhibition above about 21%;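 also: UHRF1 SRA domain binding a hemimethylated CpG hairpin DNA probe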
M18AAP inhibitor: blocks P. falciparum M18 aspartyl aminopeptidase; actives 1.2% (n = 290,000); inhibition, % at 7.35 µM; AID 1822; recombinant PfM18AAP, H-Glu-NHMec fluorogenic cleavage;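 active = inhibition above the campaign mean inhibition over all tested compounds plus 3 SD, cut at about 28% in these data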
PfGluPho inh: PfG6PD (Plasmodium falciparum) enzyme inhibition; PfGluPho enzyme, NADPH resazurin-diaphorase fluorescence; inhibition, % at 20 µM; actives 0.78% (n = 350,000);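 active = inhibition reaching at least a set limit at 20 µM in the primary screen, cut at about 59% in these data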
A number is an active result; . = inactive; / = no result shown.

SMILES	PRMT1 FP inh	MBD2 DNA inh	UHRF1 MBD2 ctr	M18AAP inhibitor	PfGluPho inh
Clc1cccc(CNc2ccn3nc(-c4cccs4)cc3n2)c1	.	.	.	/	/
CC(C)c1ccc(C2/C(=C(/O)c3ccc(F)cc3)C(=O)C(=O)N2CCCN2CCOCC2)cc1 (stereo not drawn)	.	.	.	.	.
Cc1cc(C)n(-c2ccc(F)cc2)c(=O)c1C(=O)O	.	.	23	.	.
Cn1cc(CNC(=O)c2cc(COc3ccc4c(c3)CCCC4)on2)cn1	.	.	.	30	.
CCOC(=O)c1c(NC(=O)CSc2nc3ccccc3s2)sc(C)c1C	.	.	.	30	.
O=C(CN1CCN(C(=O)c2ccco2)CC1)N1CCc2[nH]c3ccccc3c2C1	/	/	/	.	.
CC1CCc2c(sc(Nc3nc4c(F)cccc4s3)c2C(N)=O)C1 (stereo not drawn)	23	.	.	.	.
CC(C)C[C@H]1COc2cc(Br)ccc2S(=O)(=O)N1Cc1cn(Cc2ccc(Br)cc2)nn1	.	.	.	/	/
CC1=NN(C(=O)COc2cc(C)ccc2C(C)C)C(O)(c2ccccc2)C1 (stereo not drawn)	.	.	.	.	.
CC(C)CC1Nc2ccc(C(=O)NCc3ccc4c(c3)OCO4)cc2NC1=O (stereo not drawn)	/	/	/	29	.
C=CCNC(=S)N/N=C(\C)c1ccc(OC)cc1	.	.	27.0	.	.
CC1=CC(=O)C(C(C)C)=CC1=NC(=O)c1ccc(C)cc1	.	.	.	.	93
CCCc1c2c(cc3c(=O)cc(C(=O)OCC)oc13)CCCC2	.	.	74.4	.	.
Cc1cc2c(=O)[nH]cnc2s1	.	.	.	.	.
CC1(C)Oc2cc(N)c([N+](=O)[O-])cc2O1	.	.	23	.	.
CCNc1ccc2noc3c2c1C(=O)c1ccccc1-3	154	.	.	.	.
Cc1ccccc1CNC(=O)C1CCCN(c2ncccn2)C1 (stereo not drawn)	.	.	.	/	/
COc1ccc(C(C)(C)C)cc1N1C(=O)[C@@H]2CSCCS(=O)(=O)N2C1=O	.	.	.	/	/
O=C(CSc1nc2[nH]ncc2c(=O)[nH]1)N1CCCC1	.	.	.	.	.
N#CCOC(=O)c1cc(S(=O)(=O)N2CCCCC2)ccc1N1CCOCC1	.	.	.	/	.
Cc1cnc(C(=O)N2CCc3c([nH]c4ccccc34)C2c2ccc(F)cc2)cn1 (stereo not drawn)	.	.	21	.	.
Cc1cccc(NC(=O)CCS(=O)(=O)c2cccc3nonc23)c1C	.	.	27	.	.
Cc1ccc(C)c(/C=N/Nc2nc3ccccc3c(=O)n2O)c1	24.7	.	.	30.9	.
CCCCNC(=O)C[C@H]1C[C@@]2(C(=O)OC)C(=C[C@H](C(C)(C)C)O[C@@H]2C)N(Cc2ccc(Cl)cc2Cl)C1=O	.	.	.	/	/
COC(=O)C1=C(C)N(C)C(=NCC2CC2)NC1CCc1ccccc1 (stereo not drawn)	.	.	.	/	/
SMILES	PRMT1 FP inh	MBD2 DNA inh	UHRF1 MBD2 ctr	M18AAP inhibitor	PfGluPho inh
COc1cc2c(cc1OC)CN(C(=O)c1ccc3[nH]c(C)c(C)c3c1)CC2	.	.	.	.	.
O=C(NNc1nc2ccccc2s1)Nc1ccccc1	.	.	.	29	.
CCOC(=O)CN1C(=O)CCSc2ccc(Cl)cc21	.	.	36	.	.
CCOC(=O)c1[nH]c(C)c(C(=O)OCC(=O)NC(C)c2ccc(F)cc2)c1C (stereo not drawn)	.	.	.	/	.
COCCN1C(=O)[C@H]2C[C@@]13O[C@H](C1CCCCC1)N=C3CC1c3ccccc3C[C@@]12C (stereo partly drawn)	.	.	.	/	/
NC(=O)c1ccc2c(=O)c(O)c(-c3cc(Cl)c(N)c(Cl)c3)[nH]c2c1	.	.	.	51	.
CO/N=C(\C(=O)N[C@@H]1C(=O)N2C(C(=O)O)=C(COC(N)=O)CS[C@H]12)c1ccco1	.	.	25	.	.
O=Cc1ccc(-c2ccc(F)cc2)o1	.	.	.	.	.
CC(C)C[C@H]1COc2cccc(F)c2S(=O)(=O)N1Cc1cn(Cc2ccco2)nn1	.	.	.	/	/
CCCN(C)C1CN(Cc2cn(Cc3cc(C)cc(C)c3)nn2)S(=O)(=O)C1 (stereo not drawn)	.	.	22.3	/	/
C=CCCC1CN(CC=C)S(=O)(=O)c2c(F)cccc2O1 (stereo not drawn)	.	.	22	/	/
O=C(CC(Nc1ccccc1Cl)C(=O)OCC(=O)c1cccs1)c1ccccc1 (stereo not drawn)	21	.	.	.	.
COc1ccc(-c2csc(NC(=O)c3cc(=O)c4ccccc4o3)n2)cc1OC	.	.	.	.	67
N#C/C(=C\c1ccccc1[N+](=O)[O-])C(=O)NCc1ccccc1	.	.	25	.	.
CSCCCNC(=O)c1cn(C(C)c2ccccc2)nn1 (stereo not drawn)	.	.	.	/	/
CCOC(=O)c1c(-c2ccco2)csc1NC(=O)CSc1nnc(N)s1	.	.	.	.	.
O=c1[nH]c(CN2CCN(c3ccccc3)CC2)nc2scc(-c3ccccc3)c12	.	.	.	.	.
NC1=NC(=Nc2ccc(Cl)cc2)c2ccccc21	.	.	.	.	.
Cc1cccc(C)c1OCc1cccc(C2Nc3ccccc3C(=O)N2Cc2ccco2)c1 (stereo not drawn)	.	.	.	/	/
CC1CCc2c(sc3nc(CSc4ncn[nH]4)[nH]c(=O)c23)C1 (stereo not drawn)	.	.	.	56	.
COc1cc2c(cc1OC)C(C1C(=O)CC(C)CC1=O)N(C(=O)CCl)CC2 (stereo not drawn)	.	.	32	.	.
CCOC(=O)N1CCC(N2C(=O)c3ccc(C(=O)Nc4ccc(OC)c(OC)c4)cc3C2=O)CC1	.	.	.	.	.
CCOC(=O)C1=C(C)NC(=S)NC1c1ccc(-c2cccc(Cl)c2C)o1 (stereo not drawn)	21.6	.	.	.	.
COC(=O)C1=C(C)N(Cc2ccc(F)cc2)C(=S)NC1c1ccccc1 (stereo not drawn)	.	.	.	/	/
COc1cc(C(=O)OCC(=O)c2cc(C)n(CC3CCCO3)c2C)cc(OC)c1C (stereo not drawn)	.	.	21	/	.
SMILES	PRMT1 FP inh	MBD2 DNA inh	UHRF1 MBD2 ctr	M18AAP inhibitor	PfGluPho inh
C=CCN(C)CC#Cc1ccc(F)cc1	.	.	.	/	/
O=C(O)CCCC(=O)Nc1ccc(N2CCCC2)cc1	.	.	21	.	.
O=C(C1CCN(c2cncnc2)CC1)N1CCOCC1	.	.	.	/	/
Nc1cc(S(=O)(=O)O)cc([N+](=O)[O-])c1O	.	.	81	.	.
Cc1ccc(C(=O)Nc2nc3ccccc3c(=O)s2)cc1	59.3	.	.	31.0	.
Cc1c(C)c2cc(Cl)c(O)c(CN(C)C)c2oc1=O	.	.	.	.	.
COCCCNC(=O)CSc1nnc(-c2cccnc2)n1C1CCCCC1	.	.	.	/	/
O=C(NNc1cccc(Cl)n1)c1ccc(Cl)cc1Cl	.	.	.	.	.
Oc1c(CN2CCOCC2)cc(CN2CCOCC2)cc1CN1CCOCC1	.	.	24	/	.
CCNc1c(NC(=O)c2cccs2)c(=O)oc2ccccc12	.	.	.	.	.
Cc1nn(C(C)C(=O)NC2C(=O)N3C(C(=O)O)=C(CSc4nnnn4C)CSC23)cc1Cl (stereo not drawn)	24.0	.	.	.	.
O=S(=O)(N1CCCCC1)n1c(Cc2ccccc2)nc2ccccc21	.	.	35	.	.
